Assay [1] has as its target Lysosomal acid glucosylceramidase (Homo sapiens) (UniProt P04062). The assay can be described thus: Glucocerebrosidase-p2 (AID 348; in the data active = potency below about 10 µM; also: potency is read from the fitted curve at half-maximal effect). The conditions noted are these: purified GBA, blue fluorogenic substrate, 40 min. In a few lines: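 Compounds titrated from 0.6 nM upwards against 0.2 nM enzyme in pH 5.9 citric acid/KH2PO4, taurocholate, tween-20; blue fluorogenic substrate 80 uM, 40 min room temperature, stopped and read Ex 365/Em 440 for AC50.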

The nature of assay [2]: AP1 Signaling Pathway (AID 357). Also: % is scaled to controls: 0 for no effect and ±100 for the full control effect. The conditions noted are these: ME-180 AP-1-bla reporter, EGF-induced, beta-lactamase ratio, 5 h; at 7.69 µM (top of the series) unless noted. In short, it runs like this: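 Cells are seeded overnight, exposed to compound titrations and an EC50 level of EGF for 5 hours at 37 °C, then loaded with CCF4 dye for 2.5 hours. Beta-lactamase activity under the AP-1 element is read as a blue/green ratio.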

A short description of assay [3]: NFAT Signaling Pathway (AID 444).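 Also: carbachol stimulus at about its EC50 of 1 µM final; % is scaled to controls: 0 for no effect and ±100 for the full control effect.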 The conditions noted are these: Jurkat NFAT-bla M1, carbachol, beta-lactamase ratio, 5 h; at 7.69 µM (top of the series) unless noted. In a few lines:
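Read-out: CCF4 FRET ratio (460 nm/530 nm) after 1 h RT dye loading, used for %activity and AC50 from titration series. Cells: Jurkat NFAT-β-lactamase/M1 line, treated with compound plus 1 uM carbachol for 5 h, 37 °C.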

Assay [4] is described as follows: Stat Signaling Pathway (AID 446).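 Also: ME-180 cervical cancer cells given 40 pM IL-6 alongside compound; SIE-controlled beta-lactamase reporter measured as 460/530 nm FRET emission ratio; % is scaled to controls: 0 for no effect and ±100 for the full control effect.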 The following applies: ME-180 (cervical carcinoma) SIE beta-lactamase reporter, IL-6 stimulated, 5 h; at 7.69 µM (top of the series) unless noted. In short, it runs like this:
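ME-180 cells carrying a SIE-driven beta-lactamase reporter are stimulated with 40 pM IL-6 for 5 h at 37C in the presence of compound. The 460/530 nm FRET substrate ratio is read after 2.5 h at RT. Data are normalised to 300 pM IL-6 and to 125 nM JAK inhibitor controls.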

The target in assay [5] is Glucocorticoid receptor (Homo sapiens) (UniProt P04150). Kind of assay: GR-GFP Redistribution (AID 450;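 active = compounds whose dose series gives a full or clear partial fitted curve of increased nuclear translocation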; also: potency is read from the fitted curve at half-maximal effect). The following applies: U2OS GR-GFP nuclear translocation, laser cytometry, 2 h.
Chain of Glucocorticoid receptor (Homo sapiens) (P04150 whole entry, looked up, the tested form may be a part): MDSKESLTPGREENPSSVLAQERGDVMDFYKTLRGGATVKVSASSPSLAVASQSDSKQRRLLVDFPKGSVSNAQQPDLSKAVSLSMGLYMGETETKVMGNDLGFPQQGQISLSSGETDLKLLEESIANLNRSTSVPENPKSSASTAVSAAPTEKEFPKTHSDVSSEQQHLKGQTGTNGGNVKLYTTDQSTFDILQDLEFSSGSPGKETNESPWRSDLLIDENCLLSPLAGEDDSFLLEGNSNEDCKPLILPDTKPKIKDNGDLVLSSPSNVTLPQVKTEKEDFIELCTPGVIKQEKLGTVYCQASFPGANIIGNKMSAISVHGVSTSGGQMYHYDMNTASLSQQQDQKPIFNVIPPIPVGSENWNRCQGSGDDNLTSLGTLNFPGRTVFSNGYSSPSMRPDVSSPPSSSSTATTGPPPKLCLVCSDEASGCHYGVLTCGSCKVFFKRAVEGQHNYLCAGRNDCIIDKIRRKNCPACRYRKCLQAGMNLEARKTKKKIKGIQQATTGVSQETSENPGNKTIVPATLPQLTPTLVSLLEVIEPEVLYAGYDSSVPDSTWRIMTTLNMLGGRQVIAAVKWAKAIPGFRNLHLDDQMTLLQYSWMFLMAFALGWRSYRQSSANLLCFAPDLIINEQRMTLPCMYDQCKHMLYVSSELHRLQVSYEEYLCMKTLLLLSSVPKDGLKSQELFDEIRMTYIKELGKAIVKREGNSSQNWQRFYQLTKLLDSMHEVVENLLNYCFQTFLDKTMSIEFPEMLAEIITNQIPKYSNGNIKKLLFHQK
Assay [6] has the same target. The assay can be described thus: GR-EFC Redistribution (AID 451; calls by dose curve; also: potency is read from the fitted curve at half-maximal effect). The following applies: CHO-K1 GR-EFC translocation, beta-gal luminescence, 2 h. In short, it runs like this: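 Translocation of GR-ED fusion to nuclear EA restores b-gal, read by luminescence after 1 h room-temperature detection. Engineered CHO-K1 biosensor cells, 1,000/well, exposed 2 h at 37 C to titrations up to 46 uM final.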

The target in assay [7] is Mitogen-activated protein kinase 10 (Mus musculus) (UniProt Q61831). Kind of assay: JNK3 AlphaScreen Assay (AID 530).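 Also: kinase came from lysate of stimulated human HepG2 cells; signal reports phosphorylation of biotinylated GST-cJun 1-79 at Ser73 with 10 µM ATP; % is scaled to controls: 0 for no effect and ±100 for the full control effect.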 The conditions noted are these: JNK3 lysate, c-Jun phosphorylation; series mostly up to 57.1 µM. In short, it runs like this:
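Compound titrations were preincubated 15 minutes at room temperature with substrate, antibody and pre-activated JNK3-containing HepG2 lysate. Reactions were started with 10 uM ATP and stopped with EDTA-containing bead buffer for AlphaScreen detection.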

A short description of assay [8]: qHTS Assay for Lipid Storage Modulators (AID 1519; calls by dose curve). The following applies: Drosophila S3 cells, BODIPY lipid droplet/cell ratio, laser cytometry, cells loaded with oleic acid; for activity change, negative = inhibition: at 57.5 µM (top of the series). In a few lines: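 Cells seeded at 5,000 per well were treated with compounds over a concentration series and loaded with oleic acid (400 uM, as added). Lipid droplet fluorescence (488 nm excitation, 500-530 nm channel) was read by laser-scanning cytometry and normalized to 20 uM Triacsin C.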

A short description of assay [9]: Primary qHTS for small molecule stabilizers of the endoplasmic reticulum resident proteome: Secreted ER Calcium Modulated Protein (SERCaMP) assay (AID 1508630; active = well fitted curve in the direction sought with a large enough effect; an effect the other way counts as inactive or inconclusive; also: % is scaled to controls: 0 for no effect and ±100 for the full control effect). The conditions noted are these: SH-SY5Y GLuc-SERCaMP (Gaussia luciferase released on ER calcium loss) secretion, thapsigargin, luminescence; series mostly up to 38.4 µM. In short, it runs like this:
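GLuc-SERCaMP-expressing SH-SY5Y cells, pretreated 16 h with compound, are challenged with thapsigargin to empty ER calcium stores; after 4 h, coelenterazine is added directly to the medium and luminescence is imaged.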
In general terms: In qHTS, concentration-response curves come from the screen itself.

Assay [10] addresses 3',5'-cyclic-AMP phosphodiesterase 4B (Homo sapiens) (UniProt Q07343). The assay can be described thus: qHTS Assay for Inhibitors of PDE-IV (AID 607; active = well fitted activation curve with a large enough effect in the main read-out, with a control signal flat, not every such curve was filed as active; also: % of control where 0% means no effect). The following applies: HEK293 ACTOne CNG channel cells, membrane potential fluorescence; series mostly up to 22.9 µM. In a few lines:
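HEK293 ACTOne cells with CNG channel (1000/well), endogenous PDE4; membrane potential dye, compounds up to 22.9 uM final. Fluorescence Ex 535/Em 590; RO 20-1724 (100 uM final) as reference.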

The nature of assay [11]: Confirmation and Secondary Assay for Modulators of Hemoglobin Beta Chain Splicing at IVS2 654 locus (AID 910; active = well fitted curve in the direction sought with a large enough effect; an effect the other way counts as inactive or inconclusive;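 also: HeLa cells stably carrying EGFP split by mutant beta-globin IVS2-654 intron; per-well total GFP intensity by laser scanning cytometry after 2-day treatment; % of control where 0% means no effect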). The conditions noted are these: HeLa EGFP-654 splicing reporter, GFP fluorescence, 48 h; series mostly up to 38.3 µM. In a few lines: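 Readout: per-well total peak green fluorescence (488 nm ex, 500–520 nm em) from objects 5–250 µm, reflecting correct splicing of an EGFP-654 reporter. Compounds were applied for 2 days at 37 °C to overnight-plated HeLa EGFP-654 cells; controls were DMSO and 500 nM IVS2-654 PNA.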

Assay [12] can be described thus: Confirmation and Secondary Assay for Modulators of Hemoglobin Beta Chain Splicing at IVS2 705 locus (AID 930; active = well fitted curve in the direction sought with a large enough effect; an effect the other way counts as inactive or inconclusive;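 also: HeLa cells stably expressing the EGFP-705 splicing reporter; GFP fluorescence per well restored by corrected splicing of the IVS2-705 intron in EGFP; % of control where 0% means no effect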). The following applies: HeLa EGFP-705 splicing reporter, GFP fluorescence, 48 h; series mostly up to 38.3 µM. In short, it runs like this:
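Splice-correction reporter: EGFP cDNA split by beta-globin intron 2 bearing the 705 mutation, stably in HeLa. Compound incubation 2 days, 37C; fluorescent objects 5-250 µm summed per well.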

In assay [13] the target is Ubiquitin carboxyl-terminal hydrolase 1 (Homo sapiens) (UniProt O94782). The assay can be described thus: Inhibitors of USP1/UAF1: Pilot qHTS (AID 504865; active = well fitted curve in the direction sought with a large enough effect; an effect the other way counts as inactive or inconclusive;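 also: rhodamine fluorescence freed from ubiquitin-rhodamine substrate followed over time; top concentration of the series differs between compounds; % is scaled to controls: 0 for no effect and ±100 for the full control effect; nearly all actives have a fitted effect of over 35% in size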). The following applies: purified USP1/UAF1, Ub-rhodamine cleavage fluorescence; series mostly up to 54.9 µM. In a few lines: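 USP1/UAF1 complex (1nM) preincubated with compound 15 min at room temperature, then Ub-Rho substrate (150nM final) added. Fluorescence read kinetically at 480/540 nm, 6 reads every 60 seconds. Buffer: 50mM HEPES pH 7.8, 0.5mM EDTA, 0.1 mg/ml BSA, 1mM TCEP, 0.01% Tween-20.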
Chain of Ubiquitin carboxyl-terminal hydrolase 1 (Homo sapiens) (O94782 whole entry, looked up): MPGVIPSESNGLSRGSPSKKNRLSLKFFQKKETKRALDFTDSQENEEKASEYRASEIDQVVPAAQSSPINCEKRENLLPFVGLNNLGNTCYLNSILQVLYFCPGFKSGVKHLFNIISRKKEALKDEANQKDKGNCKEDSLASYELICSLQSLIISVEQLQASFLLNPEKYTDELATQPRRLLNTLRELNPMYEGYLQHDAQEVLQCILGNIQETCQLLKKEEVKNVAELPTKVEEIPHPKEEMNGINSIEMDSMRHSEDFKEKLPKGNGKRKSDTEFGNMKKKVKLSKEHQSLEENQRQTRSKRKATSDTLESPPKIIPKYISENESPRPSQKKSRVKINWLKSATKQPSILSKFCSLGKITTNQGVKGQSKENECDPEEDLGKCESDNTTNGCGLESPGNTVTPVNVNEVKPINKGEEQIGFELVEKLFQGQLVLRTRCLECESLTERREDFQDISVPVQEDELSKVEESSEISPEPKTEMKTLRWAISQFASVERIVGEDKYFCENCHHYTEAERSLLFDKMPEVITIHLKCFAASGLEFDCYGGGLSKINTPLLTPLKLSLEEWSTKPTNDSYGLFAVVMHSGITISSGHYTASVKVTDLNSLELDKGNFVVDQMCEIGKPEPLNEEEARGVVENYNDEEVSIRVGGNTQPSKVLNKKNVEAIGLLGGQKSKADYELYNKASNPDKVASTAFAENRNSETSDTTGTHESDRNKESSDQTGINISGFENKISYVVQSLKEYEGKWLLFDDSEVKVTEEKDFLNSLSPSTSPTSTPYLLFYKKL

The mark [14] stands for this setting: measured here: cell count channel max response.
Where [15] appears, read: measured here: lipid channel max response.

Inconclusive results are not listed. Activity calls are given as the source filed them. Unless noted, calls follow the shape of the dose curve; as a rule, active = well fitted curve in either direction with a large enough effect (not every such curve was filed as active); inconclusive = small, poorly fitted or top-dose-only effect, or another doubt; inactive = flat fitted curve, though single readings scatter.

Chain of Lysosomal acid glucosylceramidase (Homo sapiens) (P04062 whole entry, looked up): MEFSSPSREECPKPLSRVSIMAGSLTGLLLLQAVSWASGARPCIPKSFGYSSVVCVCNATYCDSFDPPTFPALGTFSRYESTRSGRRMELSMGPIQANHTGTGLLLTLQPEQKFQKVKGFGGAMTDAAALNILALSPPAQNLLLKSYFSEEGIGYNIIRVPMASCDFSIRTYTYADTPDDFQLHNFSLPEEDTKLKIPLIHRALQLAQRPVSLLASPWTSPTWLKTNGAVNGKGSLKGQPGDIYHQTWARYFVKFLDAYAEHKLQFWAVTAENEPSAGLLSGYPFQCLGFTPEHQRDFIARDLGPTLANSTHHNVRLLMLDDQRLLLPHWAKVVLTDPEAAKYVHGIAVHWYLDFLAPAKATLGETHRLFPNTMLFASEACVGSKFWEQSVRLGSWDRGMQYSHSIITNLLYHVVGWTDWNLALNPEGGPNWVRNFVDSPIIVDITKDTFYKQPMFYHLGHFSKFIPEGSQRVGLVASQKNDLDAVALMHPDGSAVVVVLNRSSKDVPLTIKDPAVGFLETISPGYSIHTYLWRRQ
Chain of 3',5'-cyclic-AMP phosphodiesterase 4B (Homo sapiens) (Q07343 whole entry, looked up): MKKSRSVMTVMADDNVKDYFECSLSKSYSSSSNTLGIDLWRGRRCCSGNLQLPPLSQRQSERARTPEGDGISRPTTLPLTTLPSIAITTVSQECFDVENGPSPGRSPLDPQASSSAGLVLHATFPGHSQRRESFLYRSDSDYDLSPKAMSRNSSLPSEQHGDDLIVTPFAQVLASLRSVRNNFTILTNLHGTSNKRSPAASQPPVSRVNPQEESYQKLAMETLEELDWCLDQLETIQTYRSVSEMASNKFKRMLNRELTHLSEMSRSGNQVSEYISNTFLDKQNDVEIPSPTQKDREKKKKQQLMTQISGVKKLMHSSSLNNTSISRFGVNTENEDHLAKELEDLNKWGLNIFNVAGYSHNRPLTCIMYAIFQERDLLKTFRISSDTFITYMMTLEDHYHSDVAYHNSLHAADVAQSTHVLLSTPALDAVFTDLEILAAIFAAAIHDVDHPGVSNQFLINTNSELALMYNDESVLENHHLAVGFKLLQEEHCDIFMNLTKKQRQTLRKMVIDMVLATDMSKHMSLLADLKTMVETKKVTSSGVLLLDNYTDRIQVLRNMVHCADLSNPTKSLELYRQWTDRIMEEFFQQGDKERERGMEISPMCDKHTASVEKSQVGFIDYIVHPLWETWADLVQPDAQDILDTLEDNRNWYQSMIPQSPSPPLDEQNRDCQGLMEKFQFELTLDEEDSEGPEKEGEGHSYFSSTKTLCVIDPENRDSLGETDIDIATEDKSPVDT

As for `COc1cccc(-c2cc(NCc3cccc(C)c3)ncn2)c1`, the values for the Potency in assay [1], in [5] and in assay [6] were > 11.4 µM (inactive), > 46 µM (inactive) and > 46 µM (inactive), respectively. Besides, the activity change, negative = inhibition is -1.98% (inactive) in assay [2], -3.2% (inactive) in assay [3] and -15.5% (inactive) in assay [8]. Moreover, the activity, negative = inhibition in assay [4] is -11.9% (inactive). Besides, the Potency entry in assay [7] was “inactive”. Moreover, the results for the max response in assay [8] (setting [14]) and in assay [8] (setting [15]) were 8.52% and -6.01%, respectively. Further, in assay [9], the outcome was inactive.
Consider `CN(C)C(=O)c1ccc(-c2ccc3ncnc(NC4CCNCC4)c3c2)cc1`, for which the Potency in assay [1] was > 11.4 µM (inactive); in assay [5], > 46 µM (inactive); in [6], > 46 µM (inactive). The activity change, negative = inhibition in [2] was -6.93% (inactive); in assay [3], 7.8% (inactive); in [8], 6.36% (inactive). Further, the activity, negative = inhibition in assay [4] was 14.8% (inactive). Moreover, the Potency entry in [7], in [10], in [11] and in assay [13] was “inactive” each time. Also, the result in assay [12] and in assay [9] was inactive. Also, the figures for the max response in [8] (setting [14]) and in assay [8] (setting [15]) were 9.43% and 16.5%, respectively.
`COc1ccc(NC(=O)N2CC[C@@]3(CCCN(C(=O)c4ccco4)C3)C2)cc1`: the Potency was > 11.4 µM (inactive) in assay [1] and > 46 µM (inactive) in assay [6]. Besides, the figures for the activity change, negative = inhibition in assay [2], in assay [3] and in assay [8] were -13.2% (inactive), -7.9% (inactive) and 2.86% (inactive), respectively. For the same compound, the activity, negative = inhibition in [4] was 13.8% (inactive). Moreover, the Potency result in [7] and in [10] was “inactive” each time. Further, the max response in [8] (setting [14]) is 9.78%; in [8] (setting [15]), 12.5%. Moreover, the result in [9] was inactive.
For the compound `CC(C)NC(=O)N1CC[C@@]2(CCCN(C(=O)c3cnccn3)C2)C1`, the Potency was > 11.4 µM (inactive) in assay [1] and > 46 µM (inactive) in [6]. Moreover, the activity change, negative = inhibition in [2] was 7.64% (inactive); in assay [3], 11.4% (inactive); in assay [8] it was 3.99% (inactive). Also, the activity, negative = inhibition in [4] was 4.04% (inactive). Moreover, the Potency result in assay [7] and in assay [10] was “inactive” each time. The max response in assay [8] (setting [14]) is -1.16%; in assay [8] (setting [15]), 5.89%. In assay [9], the outcome was inactive.
Regarding `CC(=O)NCCNc1nc(-c2ccccc2CN(C)C)nc2ccccc12`, the results for the Potency in assay [1], in assay [5] and in assay [6] were > 11.4 µM (inactive), > 46 µM (inactive) and > 46 µM (inactive), respectively. For the same compound, the activity change, negative = inhibition in assay [2] is 6.16% (inactive); in assay [3] it was 2.15% (inactive); in assay [8] it was 5.82% (inactive). The activity, negative = inhibition in assay [4] was 13.7% (inactive). The Potency entry in assay [7], in assay [10], in assay [11] and in assay [13] was “inactive” in each case. Besides, the compound was called inactive in assay [12] and in [9]. Besides, the max response in [8] (setting [14]) was found to be 13.1%; in assay [8] (setting [15]), 18.7%.
With `O=C(c1csnn1)N1CCC2(CCCN(c3cccc(-c4ccccc4)c3)C2)CC1`, the values for the Potency in [1] and in assay [6] were > 11.4 µM (inactive) and > 46 µM (inactive), respectively. The activity change, negative = inhibition in assay [2] is -12.3% (inactive); in [3], -13.8% (inactive); in [8], -16.4% (inactive). Also, the activity, negative = inhibition in assay [4] is -5.72% (inactive). In addition, the Potency entry in assay [7] and in [10] was “inactive” each time. Moreover, the max response in assay [8] (setting [14]) is 9.62%; in [8] (setting [15]) it was -3.2%. Further, the result in [9] was inactive.

The record behind these values is PubChem BioAssay (NCATS).
